Screens as filed in PubChem BioAssay.
PAFAH1B2 FP inh = inhibitors of human PAFAH1B2; P68402; recombinant PAFAH1B2, FP-rhodamine activity probe, fluorescence polarization; inhibition, % at 3.39 µM; actives 1.2% (n = 340,000); AID 492953;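 active means inhibition above the mean of all tested compounds plus 3 SD, cut at about 24% in these data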;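 further: 0% = enzyme with DMSO and 100% = wells lacking PAFAH1B2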
Target sequence (P68402 whole entry, looked up): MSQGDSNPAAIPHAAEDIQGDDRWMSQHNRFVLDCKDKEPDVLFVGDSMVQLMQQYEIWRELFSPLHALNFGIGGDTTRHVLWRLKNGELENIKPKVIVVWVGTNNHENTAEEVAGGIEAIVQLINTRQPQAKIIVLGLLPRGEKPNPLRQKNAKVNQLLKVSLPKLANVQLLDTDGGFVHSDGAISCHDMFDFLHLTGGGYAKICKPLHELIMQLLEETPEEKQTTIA
PAFAH1B3 inh = PAFAH1B3 (human) inhibition; Q15102; recombinant PAFAH1B3, FP-rhodamine probe, fluorescence polarization; inhibition, % at 3.39 µM; actives 0.28% (n = 340,000); AID 492972;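 active means inhibition above the screen-wide average of all tested compounds plus 3 SD, cut at about 25% in these data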;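 further: 0% = enzyme with DMSO only and 100% = wells lacking PAFAH1B3 protein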
Target sequence (Q15102 whole entry, looked up): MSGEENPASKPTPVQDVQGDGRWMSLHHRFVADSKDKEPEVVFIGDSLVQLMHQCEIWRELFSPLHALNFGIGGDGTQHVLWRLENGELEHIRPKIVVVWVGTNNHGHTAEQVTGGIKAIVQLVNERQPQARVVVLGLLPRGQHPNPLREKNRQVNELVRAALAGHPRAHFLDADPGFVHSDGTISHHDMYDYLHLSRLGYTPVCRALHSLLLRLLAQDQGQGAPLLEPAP
TCR-CD3 inh = blocks the human TCR-CD3 interaction. actives 0.37% (n = 360,000). AID 651800. inhibition, % at 9.4 µM. TAMRA-labeled TCR probe fluorescence, biochemical; in the data active means inhibition above about 19%;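 further: recombinant mutant TCR 2C K166C tagged with TAMRA read by polarization; 0% = receptor in buffer alone and 100% = receptor with positive control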
pPAFAH FP inh = inhibitors of human plasma PAF acetylhydrolase (pPAFAH); inhibition, % at 3.39 µM; Q13093; actives 1.5% (n = 330,000); recombinant pPAFAH, FP-rhodamine probe fluorescence polarization; AID 463082;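 active means inhibition above the mean inhibition across the screen plus 3 SD, cut at about 25% in these data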;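 further: inhibitors block binding of the rhodamine activity-based probe so polarization drops; 0% = enzyme with DMSO and 100% = wells lacking pPAFAH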
PAFAH2 inh = inhibitors of human PAFAH2. Q99487. AID 492956. inhibition, % at 3.39 µM. recombinant PAFAH2, FP-rhodamine activity probe, fluorescence polarization. actives 0.99% (n = 340,000);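 active means inhibition above the mean over all tested compounds plus 3 SD, cut at about 30% in these data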;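 further: inhibitors block probe labeling of enzyme so polarization drops; 0% = enzyme with DMSO and 100% = wells lacking PAFAH2 protein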
The depositor's hits bear a star; x = no result given. Rows were chosen to be rich in hits. Some 2.7% of all compounds tested hit in one or more screens of this group.

SMILES | PAFAH1B2 FP inh | PAFAH1B3 inh | TCR-CD3 inh | pPAFAH FP inh | PAFAH2 inh
O=C(Cn1cnc2scc(-c3ccccc3)c2c1=O)NCc1ccco1 | -2 | 0 | 0 | 25* | -1
Cc1ccc(NC(=O)COC(=O)c2ccc3c(c2)NC(=O)C2CCCN32)cc1C (stereo not given) | x | x | -4 | x | x
O=[N+]([O-])c1cc(Cl)cc(/C=N\Nc2ccccn2)c1O | 4 | 7 | 0 | 4 | 12
O=C(NC(=S)NCc1ccccc1Cl)c1cccs1 | -6 | 0 | 3 | 27* | -1
Cc1ccc(C(CNC(=O)c2ccco2)N2CCN(C)CC2)cc1 (stereo not given) | 0 | -2 | 0 | 2 | -3
C[C@@H]1CN([C@@H](C)CO)C(=O)CCCn2cc(nn2)CO[C@H]1CN(C)C(=O)Oc1ccccc1 | x | x | 2 | x | x
Cc1cc(C(=O)COC(=O)c2n[nH]c(=O)c3ccccc23)c(C)n1C(C)C | -1 | 1 | 6 | -1 | 3
CCN(CC)C(=O)[C@H]1CC(CC(=O)NC/C=C(\C)CCC=C(C)C)C(=O)N2CCc3c([nH]c4ccccc34)[C@]12C (stereo not given in full) | 4 | 10 | -6 | 28* | -3
Cc1nc2ccccn2c1-c1ccnn1S(=O)(=O)c1ccc(F)cc1 | 31* | -3 | 5 | 3 | 12
O=C(CCSc1ccc(Cl)cc1)c1ccco1 | 28* | -1 | -3 | 4 | 3
Cc1cccc(OCC(=O)NCCNC(=O)c2ccco2)c1 | -1 | 1 | -4 | 2 | 0
O=C(N/N=C/c1ccoc1)c1ccccc1 | 0 | 4 | 1 | 2 | -6
COc1cc2c(cc1OC)CN(S(=O)(=O)/C=C/c1ccccc1)CC2 | -1 | 9 | -2 | -2 | 8
CCCc1c(C(=O)N/N=C(\C)c2ccccc2O)nnn1-c1nonc1N | x | x | 6 | x | x
COc1cccc(C(=O)N(Cc2nc(-c3ccc(C)cc3)no2)C(C)C)c1 | 2 | -9 | 1 | 0 | -3
Cc1ccc(NC(=O)COC(=O)CC2CCCC2)cc1F | -2 | 0 | -1 | 30* | 79*
COC(=O)[C@@]12C[C@@H](CC(=O)N3CCSCC3)C(=O)N(Cc3cccc4ccccc34)C1=CCC(C)(C)C2 | x | x | 4 | x | x
O=C(NCC1CCCO1)C(=O)N/N=C/c1cccc(Cl)c1 (stereo not given) | 2 | 8 | 4 | 2 | 4
Cc1ccc(S(=O)(=O)N(C)C)cc1NC(=O)COC(=O)CCC1CCCCC1 | 1 | 8 | 0 | 33* | 21
Cc1nc(-c2ccc(F)cc2)c(CC(=O)N2CCN(S(=O)(=O)c3cccc([N+](=O)[O-])c3)CC2)s1 | 0 | 0 | -1 | x | 10
CC(C)(C)N(Cc1ccccc1)C(=O)COC(=O)C1CCN(c2ccc(C(F)(F)F)cn2)CC1 | 3 | 8 | 3 | 11 | 2
CCOC(=O)C1CCCN(C(=O)c2ccc(C(=O)c3ccccc3)cc2)C1 (stereo not given) | 7 | 7 | -1 | 4 | 9
S=c1[nH]nc(-c2ccco2)n1/N=C/c1ccc(Cl)cc1Cl | 15 | 6 | 2 | 31* | 18
CCC1CCc2c(sc(N)c2C(N)=O)C1 (stereo not given) | -2 | 11 | -3 | 8 | 0
COc1ccccc1NC(=O)c1ccc(NC(=O)COC(=O)C2CC2C)cc1 (stereo not given) | 1 | 3 | 4 | 34* | 43*
SMILES | PAFAH1B2 FP inh | PAFAH1B3 inh | TCR-CD3 inh | pPAFAH FP inh | PAFAH2 inh
Cc1nc(SCC(=O)N2CCCCCC2)c2c(=O)n(C)c(=O)n(CC(C)C)c2n1 | 7 | 0 | 1 | x | 3
CC(C)(C)c1ccc(C#C[C@@H]2C=C[C@@H](O)[C@@H](COC(=O)Nc3ccccc3)O2)cc1 | x | x | 14 | x | x
COCC(=O)Nc1ncc(S(=O)(=O)c2ccc([N+](=O)[O-])cc2)s1 | 28* | 10 | 0 | 3 | 6
Cc1nn(-c2ccccc2)c(N2CCCC2)c1/C=N/NC(=O)c1ccccc1O | 3 | 15 | 5 | 10 | 29
CN(C)c1ccc(NC(=O)CSc2nnc(-c3ccco3)c(-c3ccco3)n2)cc1 | 5 | -7 | 0 | 18 | 10
OCCN(CCO)c1ccc(C(c2ccccc2Cl)c2ccc(N(CCO)CCO)cc2Cl)c(Cl)c1 | 9 | 20 | x | 25* | 22
Nc1ccc2c(c1)C(=NO)c1ccccc1-2 | 0 | 10 | -6 | x | 4
CC(C)Cc1ccc(C(C)NC(=O)Cc2ccc(S(=O)(=O)N3CCOCC3)s2)cc1 (stereo not given) | 4 | 1 | -9 | 30* | 0
O=C(NCCSCc1ccc(Cl)cc1)c1cccs1 | 25* | 12 | 4 | 8 | 1
O=C1NC[C@H](c2ccccc2)OC(=O)[C@@H](Cc2ccc(F)cc2)C/C=C\C[C@H]1CC(=O)N(CCO)Cc1ccccc1 | 16 | 11 | 0 | 0 | 3
O=S(=O)(c1cc(Cl)cc(Cl)c1)N1CCCC1c1nc2ccccc2s1 (stereo not given) | -3 | 3 | 0 | 2 | 5
Cc1cc2cc(CNC(=O)c3ccc(S(=O)(=O)N4CCCCC4)cc3)ccc2n1C | -4 | -2 | 85* | 31* | -8
COC(=O)c1cc(OC)c(OC)cc1NC(=S)Nc1cccc(Cl)c1 | -2 | 2 | -4 | 3 | -3
O=C(CSc1nc2ccccc2c(=O)[nH]1)NCc1ccc(Cl)cc1 | 16 | 3 | 11 | -1 | 1
COCCNC(=O)C1(C)Cc2c(-c3cccc(C(F)(F)F)c3)ccnc2O1 (stereo not given) | x | x | -1 | x | x
O=C(O)CSc1cc(NS(=O)(=O)c2ccc(Cl)cc2)c2ccccc2c1O | 51* | 52* | 7 | 12 | 36*
CC(C)(C)c1ccc(OCC(=O)NNC(=O)Nc2ccccc2)cc1 | 39* | 6 | -7 | 30* | -4
O=C(NCc1ccccc1)c1sc(=S)n2c1[nH]c(=O)c1ccccc12 | 54* | 31* | 3 | 34* | 42*
O=C(O)CCN1C(=O)/C(=C\c2cccc(OCc3ccccc3)c2)SC1=S | 27* | 7 | 1 | 11 | -2
Cc1cccc(C(=O)N2CCC(C)(C(=O)NS(=O)(=O)C3CC3)C2)c1C (stereo not given) | x | x | 4 | x | x
Cc1ccc(N=C2NC(=O)/C(=C/c3cccn3C)S2)c(C)c1 | 11 | 7 | -2 | 25* | 12
Cc1ccc(S(=O)(=O)N2CC(O)C[C@H]2C(=O)OCC(=O)Nc2ccc(N3CCCCC3)cc2)cc1C (stereo not given in full) | 1 | 3 | 3 | 25* | 9
CC(OC(=O)c1ccc([N+](=O)[O-])s1)C(=O)Nc1ncc(Cl)cc1Cl (stereo not given) | 17 | 30* | 3 | 26* | 30*
O=C(Nc1ccc(-c2cnco2)cc1)c1ccc(Cl)cc1 | x | x | 3 | 29* | x
CC1(c2nc3ccccc3[nH]2)c2ccccc2C(=O)N1Cc1ccccc1 (stereo not given) | x | x | -9 | x | x
CC(C)(C)OC(=O)NCCCC1=CC2=CC(=O)C(C)(OC(=O)c3ccc(Cl)nc3)C(=O)C2=CO1 (stereo not given) | x | x | x | 40* | x
COc1ccc(Cl)cc1NC(=O)CN(C)C(=O)CCSc1ccc(C)cc1 | 26* | 6 | -4 | -2 | 7
